CYP2C9 act: activators of human CYP2C9 | P11712 | recombinant CYP2C9, luciferin-H conversion, luminescence; stronger effect = higher value; factor 1 = untreated enzyme, 0 = blocked | activation factor at 5 µM | 1.4% of 96,000 active;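 active = activation factor of 2 or more for CYP2C9 at a 5 µM dose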
sEH act: soluble epoxide hydrolase (human) activation; purified human sEH enzymatic activity, activator screen; P34913; 0.04% of 91,000 active; activation, % at 2 µM; in the data active = activation above about 37%
Target sequence (P34913 whole entry, looked up): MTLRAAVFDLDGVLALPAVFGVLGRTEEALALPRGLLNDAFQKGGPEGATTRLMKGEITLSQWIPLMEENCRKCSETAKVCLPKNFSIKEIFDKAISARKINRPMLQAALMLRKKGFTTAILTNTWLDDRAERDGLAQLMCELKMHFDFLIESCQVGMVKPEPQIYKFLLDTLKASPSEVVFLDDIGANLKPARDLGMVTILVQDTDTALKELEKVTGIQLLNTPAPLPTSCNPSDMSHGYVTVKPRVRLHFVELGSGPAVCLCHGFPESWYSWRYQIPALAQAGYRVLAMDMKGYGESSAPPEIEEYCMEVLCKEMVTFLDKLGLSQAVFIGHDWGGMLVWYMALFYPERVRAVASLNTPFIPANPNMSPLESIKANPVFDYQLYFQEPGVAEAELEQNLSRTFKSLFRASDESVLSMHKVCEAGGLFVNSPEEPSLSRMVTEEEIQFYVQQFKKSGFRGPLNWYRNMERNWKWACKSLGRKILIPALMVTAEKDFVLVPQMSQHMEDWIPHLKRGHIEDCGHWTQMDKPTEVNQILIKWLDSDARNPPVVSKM
CYP2C9 inh: inhibitors of human CYP2C9; inhibition, % at 5 µM; AID 777; 20% of 96,000 active; P11712; CYP2C9 Supersomes, luciferin-H conversion, luminescence;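 active = blocking of liver enzyme CYP2C9 beyond about 50% at 5 µM, limit read from the data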
CYP2C19 inhib: blocks human cytochrome P450 2C19; 21% of 96,000 active; CYP2C19 Supersomes, luciferin-H EGE luminescence, 30 min; inhibition, % at 5 µM; P33261;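 active = CYP2C19 inhibition above a set limit at 5 µM in the primary screen, cut at about 50% in these data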
sEH inh: blocks human soluble epoxide hydrolase activity | P34913 | recombinant human sEH enzymatic activity assay | inhibition, % at 2 µM | 0.34% of 91,000 active | AID 707; in the data active = inhibition above about 80%
CYP2C19 activ: cytochrome P450 2C19 (human) activation. recombinant CYP2C19, luciferin-H EGE luminescence; stronger effect = higher value; 0 = fully inhibited enzyme, 1 = untreated enzyme. 96,000 tested, under 10 active. AID 1025. P33261. activation factor at 5 µM;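 active = activation factor of at least 2 at 5 µM in the primary screen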
Large screens that a line does not name were inactive. Sampled rows, rich in hits. Any-hit rate of the full collection: about 27%.

Cc1ccccc1Cc1c(C)nc2nc(SCC(=O)NCc3ccco3)nn2c1C	CYP2C9 inh 66.1
CC(=O)OC(C(=O)NCc1ccc(F)cc1)c1ccccn1 (stereo unspecified)	none
O=C(CSc1nccc(=O)[nH]1)Nc1ccc(S(=O)(=O)N2CCOCC2)cc1	none (no result: CYP2C9 act, CYP2C9 inh, CYP2C19 inhib, CYP2C19 activ)
O=C(CSc1nc2c(c(=O)n1-c1ccccc1)SCC2)N1CCOCC1	none (no result: sEH act, sEH inh)
COc1ccc(CCNC(=O)c2ccc(CS(=O)(=O)c3ccc(C)cc3)o2)cc1OC	CYP2C9 inh 83.2
COC(=O)c1ccc(CSc2nc3ccccc3c(=O)n2-c2ccc(OC)c(OC)c2)o1	CYP2C9 inh 96, CYP2C19 inhib 94
COC(=O)CCC(NC(=O)c1cc(-c2ccc3c(c2)OCCO3)oc1C)C(=O)OC (stereo unspecified)	CYP2C19 inhib 51.8
Cc1nc2ccc(NS(=O)(=O)c3ccc4c(c3)OCCO4)cc2s1	CYP2C9 inh 97.9, CYP2C19 inhib 97.5
COc1ccc(-c2cc3nc(C4CCN(C(=O)OC(C)(C)C)CC4)c(C(=O)O)cn3n2)cc1	CYP2C9 inh 75
COc1ccc(S(=O)(=O)N(C)CC(=O)Nc2ccccc2SC)cc1Cl	CYP2C9 act 2.9
CC(C)C(=O)N1CCN(c2ccccc2NC(=O)Cc2ccc(Cl)cc2)CC1	none
CCCCNC(=S)Nc1ccccc1F	none
COc1cc(O)oc1C=Nc1ccc(C(F)(F)F)cc1	none
CC(C)n1c(N2CCN(CC(=O)Nc3ccc4c(c3)OCCO4)CC2)nc2ccccc21	CYP2C19 inhib 58
COc1cccc(CNC(=O)CSCc2cnn(-c3ccccc3)c2-n2cccc2)c1	CYP2C9 inh 93.8, CYP2C19 inhib 92.0
CS(=O)(=O)NCCSCc1c(Cl)cccc1Cl	CYP2C9 inh 63
COc1ccccc1-c1cc(C(=O)NCCN2CCOCC2)no1	CYP2C9 act 2.2
O=C(CSc1nc2ccccc2[nH]1)Nc1ccc2c(c1)OCCO2	CYP2C9 inh 72
Cc1ccc(NC(=S)NC(NC(=O)c2ccco2)C(Cl)(Cl)Cl)cc1 (stereo unspecified)	CYP2C9 inh 92.4
O=C(CN(C(=O)CNC(=O)c1ccco1)c1ccc2c(c1)OCO2)NC1CCCCC1	CYP2C9 inh 95.3, CYP2C19 inhib 73.2
CCOC(=O)CC(=O)Nc1ccc(C(=O)OCC)cc1	none
O=C(O)c1cc(NCc2ccc3c(c2)OCO3)ccc1N1CCOCC1	none
CC(C)OC(=O)CSc1ncnc2c1cnn2Cc1ccccc1	none
CSc1cccc(NC(=O)COc2ccccc2)c1	none
O=C(NCc1n[nH]c(=S)n1-c1ccc(F)cc1)c1ccco1	none
COc1cc(C(=O)N2CCN(C(=O)COc3ccc4ccccc4c3)CC2)cc(OC)c1OC	none
O=c1[nH]c(NCc2ccccc2)nc2c1CCCC2	none
Cc1ccc(N2C(=O)CC(Sc3nc4ccccc4o3)C2=O)cc1Cl (stereo unspecified)	none
CC(C)(C)N1CC(c2nc3ccccc3n2CCOc2ccccc2)CC1=O (stereo unspecified)	CYP2C9 inh 83, CYP2C19 inhib 62
Cc1cc(C)cc(OCC(=O)Nc2ccc(F)cc2)c1	CYP2C19 inhib 59
CC(C)C(=O)Nc1nnc(CCN2CCCCC2)s1	none
Cc1cccc(Sc2c(C=O)c3ccccc3n2C)c1	CYP2C9 inh 77.4, CYP2C19 inhib 80.9
CCCn1c(O)c(CN2CCCCC2)c(C)c(C#N)c1=O	CYP2C9 inh 63 (no result: sEH act, sEH inh)
Cc1ccc(C(=O)n2c3ccccc3c3ccccc32)cc1	CYP2C9 inh 78
CCn1c(SCC(=O)c2ccc(OC)cc2)nnc1C1CC1	CYP2C19 inhib 54.9
Cc1ccccc1C(=O)NC1CCN(Cc2nnnn2C2CCCC2)CC1	none (no result: CYP2C9 act, CYP2C9 inh, CYP2C19 inhib, CYP2C19 activ)
CCOC(=O)C(NC(=O)Cc1ccccc1)(Nc1cc(C)on1)C(F)(F)F (stereo unspecified)	none (no result: CYP2C9 act, CYP2C9 inh, CYP2C19 inhib, CYP2C19 activ)
O=C(c1cc(-c2ccc3c(c2)OCO3)on1)N1CCN(c2ccc(F)cc2)CC1	none (no result: sEH act, sEH inh)
Oc1ccc(Cl)cc1C(C#Cc1ccccc1)N1CCOCC1 (stereo unspecified)	none
CCc1nnc(NC(=O)CSc2nnc(Cc3ccccc3)o2)s1	none
CCc1ccc(-c2nc(CSCC(=O)N3CCN(c4ncccn4)CC3)c(C)o2)cc1	CYP2C9 inh 75.0
CC(C)(C)c1nnc2sc(SCC(=O)c3ccccc3)nn2c1=O	CYP2C9 inh 88.4
CN(C)C(=O)NC(Nc1ccc(Cl)cc1Cl)C(Cl)(Cl)Cl (stereo unspecified)	CYP2C9 inh 65.0, CYP2C19 inhib 86.7
Cc1cnc(N)c2c(=O)oc3ccccc3c12	CYP2C9 act 2 (no result: sEH act, sEH inh)
COC(=O)c1ccc(CSc2nnnn2C)o1	none (no result: sEH act, sEH inh)
O=C(Nc1ccccc1)C1CCN(C(=O)c2ccccc2)CC1	none
CC(=O)N(CC1CCCO1)c1nnc(-c2ccccn2)s1 (stereo unspecified)	none
CS(=O)(=O)N1CCN(C(=O)c2ccccc2F)CC1	CYP2C19 inhib 57.4
O=C(CN1C(=O)NC2(CCCCCC2)C1=O)Nc1ccc(S(=O)(=O)N2CCOCC2)cc1	none
Cn1c(CS(=O)Cc2c(Cl)cccc2Cl)nnc1SCc1c(Cl)cccc1Cl (stereo unspecified)	CYP2C19 inhib 55.3
O=C1CCCCCN1C(=O)c1cccc(C(=O)N2CCCCCC2=O)c1	none (no result: sEH act, sEH inh)
COc1ccc(-c2cnc(OC(C)(C)C)nc2OC(C)(C)C)cc1OC	none
COc1ccc(C(=O)COc2ccc(NC(C)=O)cc2)cc1	none
O=S(=O)(Nc1ccc(N2CCOCC2)cc1)c1cccs1	CYP2C19 inhib 90.4
Cc1ccc(C(=O)NCCSC(C)(C)C)cc1	CYP2C19 inhib 67.5
CC(=O)n1c(Cl)c(NC(=O)CCl)c2ccccc21	none
O=S1(=O)CCC(SCc2nc3sccn3c2Br)C1 (stereo unspecified)	none
O=C(Nc1cc2c(cc1Cl)OCCO2)c1ccco1	none (no result: CYP2C9 act, CYP2C9 inh, CYP2C19 inhib, CYP2C19 activ)
COC(=O)CC1COc2ccccc2N1C(=O)c1ccc(C(C)(C)C)cc1 (stereo unspecified)	CYP2C9 inh 77.1
Cc1ccc2oc(Nc3nc(C)cc(C)n3)nc2c1	none
CCC(OC(=O)CCc1nc2ccccc2[nH]c1=O)C(=O)c1ccccc1 (stereo unspecified)	CYP2C9 inh 79.1, CYP2C19 inhib 99.2
Cc1cccc(-c2cc3nc4c(c(NCc5ccco5)n3n2)CCCC4)c1	none
Nc1nonc1C(=Nc1ccccc1)NO	none
COCC(=O)NC(C)c1nc2ccccc2[nH]1 (stereo unspecified)	none (no result: sEH act, sEH inh)
O=C1CC(=C(c2ccccc2)c2ccccc2)C(=O)N1CCCCN1CCN(c2ccccc2)CC1	CYP2C9 inh 73
